# High-throughput results as filed in PubChem BioAssay.
# An excerpt weighted towards active compounds, which were near 2% of everything screened.
# GALR2 antag: antagonists of human galanin receptor 2 (GALR2); O43603; GALR2-expressing cells, antagonist mode; inhibition, % at 4 µM; 0.39% of 140,000 active; in the data active = inhibition above about 27%;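 note: cells stimulated with galanin 1-16 at roughly its EC80; 0% = agonist challenge control and 100% = basal control without agonist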
# Target sequence (O43603 whole entry, looked up): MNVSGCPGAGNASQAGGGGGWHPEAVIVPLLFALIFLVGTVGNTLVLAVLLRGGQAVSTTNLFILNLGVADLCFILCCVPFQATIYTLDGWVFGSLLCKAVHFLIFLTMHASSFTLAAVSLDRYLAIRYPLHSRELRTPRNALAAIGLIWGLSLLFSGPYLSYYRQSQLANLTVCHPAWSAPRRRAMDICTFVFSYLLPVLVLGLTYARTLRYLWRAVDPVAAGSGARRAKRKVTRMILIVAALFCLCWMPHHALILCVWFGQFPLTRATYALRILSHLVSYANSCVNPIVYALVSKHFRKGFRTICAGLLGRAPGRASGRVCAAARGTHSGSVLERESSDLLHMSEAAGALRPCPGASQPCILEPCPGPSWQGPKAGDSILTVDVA
# S1P2 agonist: S1P2 (human) receptor agonism. AID 729. activation, % at 4.5 µM. S1P2-expressing cell line, agonist reporter read-out. O95136. 0.46% of 97,000 active; in the data active = activation above about 16%;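 note: 0% = vehicle low control and 100% = maximal reference agonist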
# PLAP act: human PLAP activation; P05187; purified PLAP enzyme, luminescent substrate read-out; active compounds read high; activation fold at 20 µM; 1.2% of 96,000 active; in the data active = activation fold above about 2
# S1P2 antag: blocks the human S1P2 receptor; O95136; cell-based S1P2 antagonist assay, inhibition at 5 uM; inhibition, % at 5 µM; 0.21% of 97,000 active; in the data active = inhibition above about 45%;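 note: CRE beta-lactamase reporter cells expressing human S1P2 stimulated with S1P; 0% = agonist at EC80 alone and 100% = agonist plus reference antagonist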
# GALR2 agonist: GALR2 (human) receptor agonism; GALR2-expressing cells, agonist activation read-out; 0.48% of 140,000 active; activation, % (concentration not given with the values); O43603; in the data active = activation above about 5%, passing the limit was not always enough;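 note: 0% = vehicle buffer wells and 100% = reference agonist at full effect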
# * = called active by the depositor; nt = not tested or not shown.
SMILES,GALR2 antag,S1P2 agonist,PLAP act,S1P2 antag,GALR2 agonist
COc1ccc(CCN(C(=O)c2cccc(F)c2)C2CC(=O)N(c3ccc(OC)cc3)C2=O)cc1 (configuration not stated),7,-2,1.5,-6,-3
COc1ccc(C2=Nn3c(nnc3-c3ccccn3)SC2)cc1OC,-10,13,1.2,-44,1
Cc1ccc(Nc2c3c(nc4ncnn24)CCC3)cc1,-5,-5,1.2,-11,1
COc1ccc(C2=Nn3c(nnc3-c3ccccc3OC)SC2)cc1OC,30*,34*,1.1,-33,3
CCCCNS(=O)(=O)c1ccc2nc(SCC(=O)c3ccc(C#N)cc3)[nH]c2c1,1,nt,2*,nt,-1
CCn1c(=O)cc(SCC(=O)Nc2cc(OC)c(OC)c(OC)c2)c2ccccc21,-1,20*,1.3,-48,-1
O=C(COc1ccc(Cl)cc1Cl)NC(=O)N1CCCCC1,-7,-2,0.8,-11,-2
c1csc(C2=Nn3c(nnc3-c3ccncc3)SC2)c1,18,-10,1.2,49*,-2
Cc1nc2ccc(S(=O)(=O)Nc3ccccc3C)cc2s1,1,nt,1.1,nt,-1
CCn1c(SCC(=O)Nc2nc(-c3ccccc3)cs2)nnc1-c1ccccc1,-5,-7,2*,1,-1
CN(C(=O)CSc1nnc(Nc2ccccc2)s1)c1c(N)n(Cc2ccccc2)c(=O)[nH]c1=O,-4,-4,2.1*,16,-1
Cc1noc2ncnc(Sc3c(Cl)cccc3Cl)c12,20,-6,0.9,48*,-3
CC(C)OCC1CC(CC(=O)NC(=S)Nc2cccc([N+](=O)[O-])c2)C(=O)O1 (configuration not stated),-3,47*,nt,-2,-1
Cc1ccc(C2CC(c3ccccc3)=NN2c2ccccc2)o1 (configuration not stated),-9,nt,nt,nt,7.1*
O=C1NC(Nc2nccs2)(C(F)(F)F)C(=O)N1CCc1ccccc1 (configuration not stated),5,-8,2*,4,-2
O=C(COC(=O)c1cccnc1Nc1cccc(C(F)(F)F)c1)NC1CCS(=O)(=O)C1 (configuration not stated),0,nt,nt,nt,-1
CCn1c(C)cc(/C=C2\NC(=O)N(CC(=O)Nc3cccc(C)c3)C2=O)c1C,-13,-3,1.2,-22,-2
CCC(Sc1nc2cc(OC)c(OC)cc2c(=O)n1Cc1ccco1)C(=O)NCCOC (configuration not stated),3,18*,1.5,-48,1
Cc1cccc(N2CCN(Cc3oc(CO)cc(=O)c3O)CC2)c1C,10,-5,2.2*,-9,-2
COc1cc(C2c3c(-c4ccccc4)n[nH]c3C(=O)N2c2ccccc2)ccc1O (configuration not stated),2,-5,2.2*,13,2
COc1cc2c(cc1OC)C(COc1ccc3c(C)cc(=O)oc3c1)N(C(=O)c1ccco1)CC2 (configuration not stated),2,21*,nt,-8,-1
CC1=C(C(=O)N2CCOCC2)C(c2ccc(C)cc2)NC(=S)N1 (configuration not stated),-4,nt,nt,nt,-1
O=C(NC12CC3CC(CC(C3)C1)C2)C12CC3CC(C1)CC(n1cnc(Cl)n1)(C3)C2,3,-4,1,12,-1
Cc1ccc2c(N)c(C(=O)N(c3ccccc3)c3ccccc3)sc2n1,6,-4,nt,9,0
COc1ccc(C2C(C#N)=C(N)Oc3cc(C)[nH]c(=O)c32)c(OC)c1OC (configuration not stated),-5,-5,0.9,-36,0
SMILES,GALR2 antag,S1P2 agonist,PLAP act,S1P2 antag,GALR2 agonist
CCCCOc1ccccc1C1C(C(=O)OC)=C(C)N(C)C(C)=C1C(=O)OC,-1,-1,nt,-20,-2
O=C(O)C1CCCN(S(=O)(=O)c2ccc(Br)cc2)C1 (configuration not stated),-8,-5,0.9,-6,-2
COc1cccc(N2CCN(c3ncnc4c3cnn4-c3ccc(C)cc3C)CC2)c1,2,-11,0.9,66*,-4
COc1cccc(NC(=S)NNC(=O)C(C)n2nc(C)c([N+](=O)[O-])c2C)c1 (configuration not stated),3,-7,2.1*,2,-2
CC(C)(C)OC(=O)N[C@@H](Cc1ccccc1)c1nnc(S(=O)(=O)Cc2ccccc2)o1,35*,-4,1.1,12,2
CCC(=O)NC(=S)Nc1ccccc1C(=O)OC,-7,nt,nt,nt,0
O=C(NNC(=S)NC(=O)c1cccnc1)c1ccccc1,1,-10,2.1*,16,-2
COc1cc(CNC(=O)c2cccc(COc3ccc(Cl)cc3)c2)cc(OC)c1,-5,nt,nt,nt,-1
CSc1cc(-c2ccc(Cl)cc2)n(Cc2ccccc2)c(=O)c1C#N,-3,-8,0.6,-19,438*
Cc1c(NC(=O)c2cc(-n3cnnc3)ccc2Cl)cccc1-c1nc2ccccc2o1,11,-5,nt,56*,-4
